In the assay the test system is PPARg:RXRa (NR concentration 180 nM, RXRa partner concentration 90 nM). The assay is described as follows: PBM binding z-score (relative to random genomic background probes); higher = stronger binding; sequences stand for … in GC…GCGATTGACAGCGTAGAATGAAGG
The gist of the method: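 Ligand-free nuclear receptor dimers were bound for 1 h to custom Agilent 4×180K protein-binding microarrays. Detection used antibodies against each partner (one per run). Binding z-scores rest on regression-normalized fluorescence, with random background probes as the reference.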
The sequence TCTTGTAGATCAAGCAGGTTAGGAAAGCCTGAGT gave a PBM binding z-score of -0.615. Then ATCTCTAGGTAGAGTTCAGTGAAAGATCGATAGA, with 1.1; and GCTTGTAGAGCAAGGTTAAGAAAGACTAAGCTAA, with 1.41.

With CAAACTAGGTCAAATGTCAAAGTCGAGCCAACCA, the PBM binding z-score was 11.8. Then TCATATAGGTATAGGTGAAAGTCGAACGATATGA, with 1.72. The same measure for CAAACTAGGTCAAGAGATCAAAGTCCGCTTCCCG: 8.04; for CCTGCTAGGTCAATCGTCAGCTAAAGCAGCTCGC: 1.39. Regarding CGTCAAAGTTCAAGGTAACGTGACAGAAAGCAGC, the PBM binding z-score came to 4.02.

Sequence ATCGAAACGTCGAGGTGAGTATAGAGAAAGGGAA came in with a PBM binding z-score of 0.304. Then AGCGAAAGGTCGTGAGGTGAGTATACAGAAAGGC, with 4.55. Then CGAACTAGGGCATTGACAGGACAGTGAATAGTAA, with 3.32. The same measure for CGGACTGGGGCAAGGTTACCATAACGCACAGCCA: 4.88. For the sequence AGCATGAGGTTACCAAAGATCAGGGAAACGCTTG, the PBM binding z-score was 1.41. For CTAGCAAGGTGAACAAGGTCGTTGATTACTATTC, the PBM binding z-score amounted to 0.843. The same measure for CTACTAAGGTGAACAAGGTCGTTGATTACTATTC: 1.47; for CGTCCAAGGTCAAAGTTCAGTGAAGAGATGACGG: 9.06; for TCTTGTAGATCAATAGAGGGTAAGAAAGTGCGCT: -0.216. The same measure for ATCGAAAGGTCGTGAGGTGCGTATACAGAAAGGC: 3.39; for CCTATTAGTTGAGCATAAGGGCAACCGAAGCTCG: 0.333. Then TCTTGTAGATCAACAGGAGGTTAAAAAAGATCGA, with 0.116; and TGAATGAGGTTAAAGTTCAGGGAACGTGGCGTCG, with 9.26; and ATCTCTAGGTAAGACTCAATTCAGTGAAGAACGC, with 0.199.

The values are drawn from the supplement of paper PMC6555819.
